# Reference: paper PMC7862700, “An all-to-all approach to the identification of sequence-specific readers for epigenetic DNA modifications on cytosine”
# What was measured:
# Test in all cases: DAPPL (digital affinity profiling via proximity ligation, sequencing); 10 mM Tris-HCl pH 7.5, 50 mM NaCl, 1 mM DTT, 4% glycerol, room temperature, 30 min; GST-TFs on glutathione beads, 16-mer random dsDNA library, 0.1% formaldehyde crosslink after washing; high values mean tight binding
# Details in all cases: protein: recombinant; tags: N-terminal GST; dsDNA, one strand shown
# [1] = molecular target: T1, ELK1 (Homo sapiens, UniProt P19419 1-428)
# T1 sequence: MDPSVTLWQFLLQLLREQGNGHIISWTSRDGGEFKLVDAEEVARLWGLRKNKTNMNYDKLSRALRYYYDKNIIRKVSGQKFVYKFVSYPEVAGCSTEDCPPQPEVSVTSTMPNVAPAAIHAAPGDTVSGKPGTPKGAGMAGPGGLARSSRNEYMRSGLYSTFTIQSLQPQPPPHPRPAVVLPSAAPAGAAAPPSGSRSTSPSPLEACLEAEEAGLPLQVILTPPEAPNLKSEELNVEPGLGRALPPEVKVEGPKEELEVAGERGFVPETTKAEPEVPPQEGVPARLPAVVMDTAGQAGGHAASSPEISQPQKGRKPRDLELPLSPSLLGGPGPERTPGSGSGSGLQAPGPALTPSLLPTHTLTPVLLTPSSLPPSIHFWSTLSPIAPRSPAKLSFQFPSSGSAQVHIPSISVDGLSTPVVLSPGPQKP
# How it was run: (§1)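 A tag-only sample was pooled with DNA-barcoded human transcription factors that had been expressed in yeast as GST fusions and captured on glutathione beads. The pools were incubated for 30 min at room temperature with 200 nmole of a random double-stranded 16-mer DNA library in Tris/NaCl/DTT/glycerol buffer, then washed, crosslinked with 0.1% formaldehyde, proximity-ligated (BsaI/T4 ligase, 1 h, 37 °C), PCR-amplified and sequenced on an Illumina NextSeq500. Binding signal is each hexamer's read frequency for a factor divided by its frequency for the tag-only sample.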
# [2] = molecular target: T2, GABPA (Homo sapiens, UniProt Q06546 1-454)
# T2 sequence: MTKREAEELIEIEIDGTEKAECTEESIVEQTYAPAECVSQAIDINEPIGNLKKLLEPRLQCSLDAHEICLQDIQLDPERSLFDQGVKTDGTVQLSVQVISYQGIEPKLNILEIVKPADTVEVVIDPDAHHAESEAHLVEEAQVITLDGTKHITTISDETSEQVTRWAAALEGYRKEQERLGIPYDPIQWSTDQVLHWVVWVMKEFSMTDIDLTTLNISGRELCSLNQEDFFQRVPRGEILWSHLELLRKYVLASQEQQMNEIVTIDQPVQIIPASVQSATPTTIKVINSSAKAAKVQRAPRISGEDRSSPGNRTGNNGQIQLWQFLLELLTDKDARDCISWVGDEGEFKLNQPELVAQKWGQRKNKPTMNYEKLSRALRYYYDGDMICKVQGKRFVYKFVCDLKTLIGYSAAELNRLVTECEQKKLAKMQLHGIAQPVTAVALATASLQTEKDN
# How it was run: as §1
# [3] = molecular target: T3, ERG (Homo sapiens, UniProt P11308 1-479)
# T3 sequence: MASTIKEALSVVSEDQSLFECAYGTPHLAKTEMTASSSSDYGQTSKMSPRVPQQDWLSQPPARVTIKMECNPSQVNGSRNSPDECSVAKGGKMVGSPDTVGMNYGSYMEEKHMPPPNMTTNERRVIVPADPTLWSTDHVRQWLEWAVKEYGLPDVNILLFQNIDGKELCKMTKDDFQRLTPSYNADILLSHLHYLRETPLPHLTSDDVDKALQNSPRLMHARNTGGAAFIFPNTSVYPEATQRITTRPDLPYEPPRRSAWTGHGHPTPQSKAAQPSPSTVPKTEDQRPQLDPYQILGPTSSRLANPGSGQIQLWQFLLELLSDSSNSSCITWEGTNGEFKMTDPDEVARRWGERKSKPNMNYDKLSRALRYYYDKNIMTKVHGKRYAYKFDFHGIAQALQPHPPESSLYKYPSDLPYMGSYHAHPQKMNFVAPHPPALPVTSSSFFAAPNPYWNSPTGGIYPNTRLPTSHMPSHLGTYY
# How it was run: as §1
# [4] = molecular target: ELF1 (Homo sapiens, UniProt P32519 1-619)
# Sequence of ELF1 (P32519 whole entry): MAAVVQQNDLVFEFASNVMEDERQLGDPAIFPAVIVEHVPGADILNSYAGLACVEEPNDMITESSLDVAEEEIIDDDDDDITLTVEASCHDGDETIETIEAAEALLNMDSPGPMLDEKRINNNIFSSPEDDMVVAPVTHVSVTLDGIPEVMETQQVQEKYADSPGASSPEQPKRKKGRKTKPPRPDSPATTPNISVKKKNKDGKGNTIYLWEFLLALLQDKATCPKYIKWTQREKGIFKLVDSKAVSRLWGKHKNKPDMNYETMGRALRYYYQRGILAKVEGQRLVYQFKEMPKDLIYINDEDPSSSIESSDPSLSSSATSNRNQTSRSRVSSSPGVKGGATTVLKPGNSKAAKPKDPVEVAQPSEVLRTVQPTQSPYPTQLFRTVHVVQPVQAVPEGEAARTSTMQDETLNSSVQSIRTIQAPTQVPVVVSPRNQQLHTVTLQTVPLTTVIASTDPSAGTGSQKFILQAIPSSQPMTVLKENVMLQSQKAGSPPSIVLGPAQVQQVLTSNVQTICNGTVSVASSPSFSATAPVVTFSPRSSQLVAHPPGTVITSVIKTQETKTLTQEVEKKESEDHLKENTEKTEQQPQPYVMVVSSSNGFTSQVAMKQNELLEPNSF
# How it was run: as §1
# [5] = molecular target: T4, EHF (Homo sapiens, UniProt Q9NZC4 1-300)
# T4 sequence: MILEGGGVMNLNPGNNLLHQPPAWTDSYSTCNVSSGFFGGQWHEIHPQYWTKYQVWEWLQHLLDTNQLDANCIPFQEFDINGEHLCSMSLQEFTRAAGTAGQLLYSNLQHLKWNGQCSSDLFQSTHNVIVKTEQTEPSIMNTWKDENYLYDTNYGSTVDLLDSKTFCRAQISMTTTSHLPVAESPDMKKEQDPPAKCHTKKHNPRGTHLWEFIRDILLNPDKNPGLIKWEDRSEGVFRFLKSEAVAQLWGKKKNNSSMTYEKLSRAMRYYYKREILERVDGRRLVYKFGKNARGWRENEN
# How it was run: as §1
# [6] = molecular target: SPIB (Homo sapiens, UniProt Q01892 1-262)
# Sequence of SPIB (Q01892 whole entry): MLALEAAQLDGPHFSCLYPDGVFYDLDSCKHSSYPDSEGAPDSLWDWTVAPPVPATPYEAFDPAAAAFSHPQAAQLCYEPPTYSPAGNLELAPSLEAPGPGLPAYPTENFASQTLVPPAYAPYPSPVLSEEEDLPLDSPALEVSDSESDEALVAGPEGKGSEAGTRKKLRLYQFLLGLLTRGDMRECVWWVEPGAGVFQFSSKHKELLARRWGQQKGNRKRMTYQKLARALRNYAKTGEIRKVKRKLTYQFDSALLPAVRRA
# How it was run: as §1
# [7] = molecular target: T5, FEV (Homo sapiens, UniProt Q99581 1-238)
# T5 sequence: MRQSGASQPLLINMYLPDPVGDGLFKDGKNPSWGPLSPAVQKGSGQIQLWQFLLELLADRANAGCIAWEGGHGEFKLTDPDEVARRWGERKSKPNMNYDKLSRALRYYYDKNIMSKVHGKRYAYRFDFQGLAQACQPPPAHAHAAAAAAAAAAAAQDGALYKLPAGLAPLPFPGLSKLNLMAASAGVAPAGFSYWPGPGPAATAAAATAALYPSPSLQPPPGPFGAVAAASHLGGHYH
# How it was run: as §1
# [8] = molecular target: ETV5 (Homo sapiens, UniProt P41161 1-510)
# Sequence of ETV5 (P41161 whole entry): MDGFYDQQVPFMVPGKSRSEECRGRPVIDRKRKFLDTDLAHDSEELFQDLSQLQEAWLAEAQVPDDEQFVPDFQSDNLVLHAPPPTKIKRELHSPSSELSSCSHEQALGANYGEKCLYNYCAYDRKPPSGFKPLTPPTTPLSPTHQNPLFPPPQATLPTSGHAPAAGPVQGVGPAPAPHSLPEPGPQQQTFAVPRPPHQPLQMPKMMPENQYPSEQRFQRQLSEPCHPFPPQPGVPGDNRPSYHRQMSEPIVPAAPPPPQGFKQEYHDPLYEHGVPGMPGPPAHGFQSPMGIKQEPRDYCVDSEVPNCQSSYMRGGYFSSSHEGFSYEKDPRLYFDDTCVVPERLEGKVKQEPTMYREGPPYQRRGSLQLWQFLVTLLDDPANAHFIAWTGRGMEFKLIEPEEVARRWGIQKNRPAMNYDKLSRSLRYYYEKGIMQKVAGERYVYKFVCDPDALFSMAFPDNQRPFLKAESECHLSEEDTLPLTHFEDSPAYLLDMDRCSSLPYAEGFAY
# How it was run: as §1
# [9] = molecular target: ELF4 (Homo sapiens, UniProt Q99607 1-663)
# Sequence of ELF4 (Q99607 whole entry): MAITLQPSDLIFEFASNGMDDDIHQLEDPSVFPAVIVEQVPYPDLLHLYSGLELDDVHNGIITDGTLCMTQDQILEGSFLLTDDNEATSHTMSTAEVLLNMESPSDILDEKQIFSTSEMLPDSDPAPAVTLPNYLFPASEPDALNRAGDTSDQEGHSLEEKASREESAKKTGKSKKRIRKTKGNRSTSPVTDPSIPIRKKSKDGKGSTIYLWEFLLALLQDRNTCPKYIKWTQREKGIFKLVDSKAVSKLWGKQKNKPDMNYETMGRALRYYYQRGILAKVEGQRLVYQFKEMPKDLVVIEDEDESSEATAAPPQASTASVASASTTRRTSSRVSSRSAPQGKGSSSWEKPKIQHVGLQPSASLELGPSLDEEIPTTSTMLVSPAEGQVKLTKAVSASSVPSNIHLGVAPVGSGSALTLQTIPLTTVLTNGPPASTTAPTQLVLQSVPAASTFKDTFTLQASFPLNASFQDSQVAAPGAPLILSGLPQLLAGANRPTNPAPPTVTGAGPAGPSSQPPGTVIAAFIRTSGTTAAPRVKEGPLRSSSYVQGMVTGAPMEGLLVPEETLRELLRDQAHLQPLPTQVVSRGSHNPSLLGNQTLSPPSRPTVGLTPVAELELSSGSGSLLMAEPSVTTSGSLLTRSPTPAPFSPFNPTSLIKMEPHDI
# How it was run: as §1
# [10] = molecular target: T6, ELK4 (Homo sapiens, UniProt P28324-2 1-405)
# T6 sequence: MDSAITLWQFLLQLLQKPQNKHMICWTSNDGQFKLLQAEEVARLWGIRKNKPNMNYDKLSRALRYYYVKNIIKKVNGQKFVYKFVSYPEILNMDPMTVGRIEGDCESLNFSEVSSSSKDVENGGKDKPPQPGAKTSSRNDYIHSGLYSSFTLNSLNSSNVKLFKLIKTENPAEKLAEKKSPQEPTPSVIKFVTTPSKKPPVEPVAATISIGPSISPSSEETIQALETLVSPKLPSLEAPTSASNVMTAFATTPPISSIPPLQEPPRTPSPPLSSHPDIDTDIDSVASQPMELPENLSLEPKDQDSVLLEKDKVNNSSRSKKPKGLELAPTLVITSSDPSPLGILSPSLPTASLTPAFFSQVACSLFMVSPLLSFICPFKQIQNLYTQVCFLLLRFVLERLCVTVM
# How it was run: as §1
# [11] = molecular target: T7, ELF3 (Homo sapiens, UniProt P78545 1-371)
# T7 sequence: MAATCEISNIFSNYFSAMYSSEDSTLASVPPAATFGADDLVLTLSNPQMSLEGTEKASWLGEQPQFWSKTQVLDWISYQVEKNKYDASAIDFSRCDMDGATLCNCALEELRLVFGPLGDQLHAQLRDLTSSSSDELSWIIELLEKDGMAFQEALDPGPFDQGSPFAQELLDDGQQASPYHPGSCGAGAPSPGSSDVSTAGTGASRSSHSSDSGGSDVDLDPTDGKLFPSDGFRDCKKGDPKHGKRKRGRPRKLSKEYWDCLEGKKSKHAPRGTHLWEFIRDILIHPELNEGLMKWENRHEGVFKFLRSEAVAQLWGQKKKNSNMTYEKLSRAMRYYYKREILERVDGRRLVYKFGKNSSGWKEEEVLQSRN
# How it was run: as §1
# [12] = molecular target: ETV1 (Homo sapiens, UniProt P50549 1-477)
# Sequence of ETV1 (P50549 whole entry): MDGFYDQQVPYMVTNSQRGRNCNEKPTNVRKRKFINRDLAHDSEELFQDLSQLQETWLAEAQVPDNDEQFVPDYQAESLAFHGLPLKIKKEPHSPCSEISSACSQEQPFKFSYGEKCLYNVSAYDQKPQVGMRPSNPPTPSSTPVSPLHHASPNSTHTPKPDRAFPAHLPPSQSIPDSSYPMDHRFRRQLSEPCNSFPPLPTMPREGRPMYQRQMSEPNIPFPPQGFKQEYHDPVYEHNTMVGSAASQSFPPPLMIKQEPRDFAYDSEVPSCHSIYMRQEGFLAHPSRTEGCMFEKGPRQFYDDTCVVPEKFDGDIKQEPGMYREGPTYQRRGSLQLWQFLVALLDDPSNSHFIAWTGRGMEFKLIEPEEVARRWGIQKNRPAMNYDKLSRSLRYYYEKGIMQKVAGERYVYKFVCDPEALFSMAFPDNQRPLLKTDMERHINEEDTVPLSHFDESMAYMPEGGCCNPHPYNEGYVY
# How it was run: as §1
# [13] = molecular target: T8, ERF (Homo sapiens, UniProt P50548 1-548)
# T8 sequence: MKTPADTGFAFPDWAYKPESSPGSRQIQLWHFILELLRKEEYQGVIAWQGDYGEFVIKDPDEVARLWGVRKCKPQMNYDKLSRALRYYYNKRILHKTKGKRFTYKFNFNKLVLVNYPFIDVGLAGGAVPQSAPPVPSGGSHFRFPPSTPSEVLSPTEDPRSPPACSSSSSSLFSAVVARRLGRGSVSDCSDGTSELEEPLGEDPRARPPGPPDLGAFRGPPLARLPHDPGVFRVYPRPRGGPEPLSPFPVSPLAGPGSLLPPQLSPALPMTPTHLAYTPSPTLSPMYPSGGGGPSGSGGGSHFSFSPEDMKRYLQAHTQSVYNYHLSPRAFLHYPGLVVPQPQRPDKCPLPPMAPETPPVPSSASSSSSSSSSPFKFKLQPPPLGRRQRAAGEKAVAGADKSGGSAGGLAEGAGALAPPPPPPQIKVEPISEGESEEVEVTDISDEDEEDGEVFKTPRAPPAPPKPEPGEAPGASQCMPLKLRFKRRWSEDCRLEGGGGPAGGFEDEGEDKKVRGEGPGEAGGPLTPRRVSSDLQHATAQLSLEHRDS
# How it was run: as §1
# [14] = molecular target: T9, ETV3L (Homo sapiens, UniProt Q6ZN32 1-361)
# T9 sequence: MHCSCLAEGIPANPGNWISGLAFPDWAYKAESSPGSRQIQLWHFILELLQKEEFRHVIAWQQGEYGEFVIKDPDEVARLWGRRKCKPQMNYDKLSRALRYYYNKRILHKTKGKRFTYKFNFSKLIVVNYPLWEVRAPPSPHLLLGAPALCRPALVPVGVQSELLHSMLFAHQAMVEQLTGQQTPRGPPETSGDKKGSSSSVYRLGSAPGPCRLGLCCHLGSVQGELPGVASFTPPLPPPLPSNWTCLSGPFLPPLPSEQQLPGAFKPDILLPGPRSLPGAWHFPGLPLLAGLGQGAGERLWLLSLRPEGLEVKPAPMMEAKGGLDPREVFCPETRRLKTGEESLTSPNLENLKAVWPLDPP
# How it was run: as §1
# [15] = molecular target: T10, ETS2 (Homo sapiens, UniProt P15036 1-469)
# T10 sequence: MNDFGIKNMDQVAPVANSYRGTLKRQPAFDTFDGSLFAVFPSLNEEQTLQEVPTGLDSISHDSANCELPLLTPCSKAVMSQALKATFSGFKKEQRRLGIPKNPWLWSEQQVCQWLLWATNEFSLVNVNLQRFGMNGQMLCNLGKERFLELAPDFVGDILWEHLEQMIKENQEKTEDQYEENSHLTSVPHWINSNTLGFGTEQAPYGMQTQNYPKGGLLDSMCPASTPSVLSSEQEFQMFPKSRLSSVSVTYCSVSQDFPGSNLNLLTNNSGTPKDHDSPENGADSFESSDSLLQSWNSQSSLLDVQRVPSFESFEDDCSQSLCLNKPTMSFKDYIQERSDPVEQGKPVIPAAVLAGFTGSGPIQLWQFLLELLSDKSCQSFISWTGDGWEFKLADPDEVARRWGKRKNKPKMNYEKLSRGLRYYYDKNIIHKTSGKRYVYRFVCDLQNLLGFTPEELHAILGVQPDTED
# How it was run: as §1
# [16] = molecular target: T11, SPDEF (Homo sapiens, UniProt O95238 1-335)
# T11 sequence: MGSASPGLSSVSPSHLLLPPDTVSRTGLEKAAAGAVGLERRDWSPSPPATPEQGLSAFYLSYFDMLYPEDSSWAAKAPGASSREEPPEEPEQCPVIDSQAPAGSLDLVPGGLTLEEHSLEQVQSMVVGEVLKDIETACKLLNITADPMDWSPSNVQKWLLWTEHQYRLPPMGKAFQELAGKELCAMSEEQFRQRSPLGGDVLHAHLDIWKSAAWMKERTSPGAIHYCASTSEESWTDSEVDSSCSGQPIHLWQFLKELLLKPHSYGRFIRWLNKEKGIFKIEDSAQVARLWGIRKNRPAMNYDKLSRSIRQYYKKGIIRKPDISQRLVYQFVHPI
# How it was run: as §1
# [17] = molecular target: T12, ETV7 (Homo sapiens, UniProt Q9Y603 1-341)
# T12 sequence: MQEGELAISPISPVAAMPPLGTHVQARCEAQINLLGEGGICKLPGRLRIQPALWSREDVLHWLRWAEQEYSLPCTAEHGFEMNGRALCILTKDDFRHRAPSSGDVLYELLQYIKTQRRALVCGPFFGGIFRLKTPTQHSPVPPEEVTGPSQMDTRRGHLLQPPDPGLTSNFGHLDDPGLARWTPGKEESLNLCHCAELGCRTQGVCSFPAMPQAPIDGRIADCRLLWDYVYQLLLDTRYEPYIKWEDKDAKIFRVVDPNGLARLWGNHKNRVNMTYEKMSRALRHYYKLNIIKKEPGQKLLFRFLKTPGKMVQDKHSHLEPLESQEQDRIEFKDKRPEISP
# How it was run: as §1
# [18] = molecular target: T13, ETV3 (Homo sapiens, UniProt P41162-2 1-143)
# T13 sequence: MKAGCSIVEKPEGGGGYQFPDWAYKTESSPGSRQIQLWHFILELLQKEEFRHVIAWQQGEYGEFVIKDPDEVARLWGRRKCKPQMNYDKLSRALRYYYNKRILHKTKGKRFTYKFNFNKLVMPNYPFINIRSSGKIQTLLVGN
# How it was run: as §1
# [19] = molecular target: ETV6 (Homo sapiens, UniProt P41212 1-452)
# Sequence of ETV6 (P41212 whole entry): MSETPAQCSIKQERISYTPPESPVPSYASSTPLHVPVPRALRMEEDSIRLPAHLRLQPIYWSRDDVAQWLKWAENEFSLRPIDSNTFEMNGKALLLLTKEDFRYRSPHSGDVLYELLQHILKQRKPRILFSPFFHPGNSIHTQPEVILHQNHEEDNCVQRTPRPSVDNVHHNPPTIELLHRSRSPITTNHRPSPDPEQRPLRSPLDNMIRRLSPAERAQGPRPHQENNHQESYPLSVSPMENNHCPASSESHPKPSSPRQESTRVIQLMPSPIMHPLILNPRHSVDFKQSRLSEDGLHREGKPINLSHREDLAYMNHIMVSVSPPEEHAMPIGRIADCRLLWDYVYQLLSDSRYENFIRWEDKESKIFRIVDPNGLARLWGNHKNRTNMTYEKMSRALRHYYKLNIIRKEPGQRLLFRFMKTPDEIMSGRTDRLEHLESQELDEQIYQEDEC
# How it was run: as §1
sequence,measurement,setting,value
GGCTAC,binding signal,[1],"1.12 fold enrichment (6-mer frequency, TF over GST control)"
same,binding signal,[2],"1.18 fold enrichment (6-mer frequency, TF over GST control)"
same,binding signal,[3],"1.09 fold enrichment (6-mer frequency, TF over GST control)"
same,binding signal,[4],"1.26 fold enrichment (6-mer frequency, TF over GST control)"
same,binding signal,[5],"1.07 fold enrichment (6-mer frequency, TF over GST control)"
same,binding signal,[6],"1.16 fold enrichment (6-mer frequency, TF over GST control)"
same,binding signal,[7],"1.1 fold enrichment (6-mer frequency, TF over GST control)"
same,binding signal,[8],"1.22 fold enrichment (6-mer frequency, TF over GST control)"
same,binding signal,[9],"1.17 fold enrichment (6-mer frequency, TF over GST control)"
same,binding signal,[10],"1.1 fold enrichment (6-mer frequency, TF over GST control)"
same,binding signal,[11],"1.18 fold enrichment (6-mer frequency, TF over GST control)"
same,binding signal,[12],"1.12 fold enrichment (6-mer frequency, TF over GST control)"
same,binding signal,[13],"1.12 fold enrichment (6-mer frequency, TF over GST control)"
same,binding signal,[14],"1.16 fold enrichment (6-mer frequency, TF over GST control)"
same,binding signal,[15],"1.2 fold enrichment (6-mer frequency, TF over GST control)"
same,binding signal,[16],"1.22 fold enrichment (6-mer frequency, TF over GST control)"
same,binding signal,[17],"1.26 fold enrichment (6-mer frequency, TF over GST control)"
same,binding signal,[18],"1.07 fold enrichment (6-mer frequency, TF over GST control)"
same,binding signal,[19],"1.2 fold enrichment (6-mer frequency, TF over GST control)"
